Measurements published in PubChem BioAssay (NCI).
About 83,000 compounds went through this panel and 20% of them were active in at least one assay; those are over-represented in the sample as a whole.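 Single-concentration screen, 48 h exposure, 96-well plates. Endpoint: percent growth. Below 10 = active.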 A number with no mark means an inactive call. Calls of active or inactive are those of the source.

Tests used:
Test in all cases: NCI-60 one-dose screen, 48 h (100 = growth as untreated, 0 = no growth, -100 = all killed)
Settings in all cases: 10 µM unless noted
T-47D breast = tested on: T-47D breast
BT-549 breast = tested on: BT-549 breast
MDA-MB-435 melanoma = tested on: MDA-MB-435 melanoma
SW-620 colon = tested on: SW-620 colon
MCF7 breast = tested on: MCF7 breast
HCT-116 colon = tested on: HCT-116 colon
HCC-2998 colon = tested on: HCC-2998 colon
KM12 colon = tested on: KM12 colon

Structure (SMILES) | growth (T-47D breast) | growth (BT-549 breast) | growth (MDA-MB-435 melanoma) | growth (SW-620 colon) | growth (MCF7 breast) | growth (HCT-116 colon) | growth (HCC-2998 colon) | growth (KM12 colon)
COc1ccccc1-n1c(-c2cc(O)ccc2C)cn2c3c(=O)[nH]c(=O)n(C)c3nc12 | 87.8% | 100% | 104% | 106% | 84.1% | 86.5% | 98.6% | 108%
CN1CCN(Cc2ccc(NC(=O)c3cncc(C#Cc4cncc5[nH]ncc45)c3)cc2C(F)(F)F)CC1 | 31.3% | 23.5% | 2.84% (active) | -29.1% (active) | 20.5% | 1.91% (active) | 6.34% (active) | 3.69% (active)
CC1COCC(C)N1C1=C(Cl)C(=O)c2ccccc2C1=O (configuration not stated) | -55.2% (active) | 76% | 29.6% | 42.6% | 50.8% | -9.39% (active) | 101% | 89%
COC(=O)c1nc(-c2ccccc2)oc1S(=O)(=O)N1CCC(C(N)=O)CC1 | 36% | 76.2% | 59.5% | 25.4% | 32% | 43.9% | 104% | 87.8%
O=C(O)CCCn1c(SCc2c(Cl)cccc2Cl)nc2ccsc2c1=O | 35.5% | 34.2% | -58.4% (active) | 15.1% | 20.6% | 18.8% | 29.6% | 18.3%
Fc1ccc(COc2ccc(Nc3ncnc4sc5c(c34)CCCC5)cc2)cc1 | 86.6% | 99.1% | 96.1% | 92% | 88.2% | 93.7% | 104% | 90.1%
N#C/C(=C\c1ccc(-c2ccc(Cl)cc2)o1)c1ccc(Cl)cc1 | 51.2% | 79.5% | 85.1% | 66.2% | 62.1% | 12.7% | 96.4% | 88.9%
COc1cc2c(c(OC)c1OC)C(=O)N[C@@H]1[C@@H](O)[C@@H](O)[C@H](O)C[C@@H]21 | 100% | 110% | 110% | 109% | 96.1% | 98.9% | 101% | 108%
CCC(C)Nc1ccc(NC(C)CC)cc1 (configuration not stated) | 79.7% | 85.4% | 95.3% | 106% | 47.2% | 28.2% | 80.2% | 112%
FC(F)(F)c1[nH]ncc1-c1nc2c(N3CCCCC3)cc3[nH]ncc3c2c2c1CCCC2 | -4.06% (active) | -52.7% (active) | 10.8% | 6.31% (active) | 3.33% (active) | 3.74% (active) | -8.43% (active) | 11.1%
CCCCCCOC(=O)CC1=C(C)/C(=C/c2[nH]c(-c3ccc[nH]3)cc2OC)N=C1C | -32.8% (active) | -33.9% (active) | -82.4% (active) | -74% (active) | -24.1% (active) | -79% (active) | -47.5% (active) | -51.4% (active)
Cc1ccc(/C=C(\C#N)C(=O)Nc2ncc(Cc3cc(Cl)ccc3Cl)s2)o1 | 51.1% | 65.4% | 30.4% | 53.4% | 49.6% | 54.4% | 29.7% | 27%
CN1CCN(CCCOc2ccc3ncnc(Nc4ccc(Oc5cccc(F)c5)c(Cl)c4)c3c2)CC1 | 20.8% | 90.4% | -84.8% (active) | -71.9% (active) | 3.01% (active) | -63.6% (active) | -40% (active) | 6.17% (active)
COc1ccc(Cn2cc(C(=O)N=Nc3c(O)[nH]c4c(Cl)cccc34)nn2)cc1 | 100% | 111% | 101% | 99.7% | 84.3% | 91.6% | 99.3% | 107%
COc1cc(-c2nc(NC(C)=O)sc2-c2ccnc(NCCNS(=O)(=O)c3ccccc3)n2)ccc1Cl | 41.8% | -8.24% (active) | -62.3% (active) | 33.3% | 14.1% | 12.2% | 73.2% | 25.6%
Cc1ccc(/C=C/C(=O)c2ccc(NC(=O)CSc3nc4c([nH]3)c(=O)n(C)c(=O)n4C)cc2)c(C)c1 | 37.2% | 69.9% | 60.7% | 49% | 39.8% | 5.13% (active) | 45.1% | 37.5%
CN1CCN(CCOc2ccc(-c3cnc4c(-c5ccc(C(F)(F)F)cc5)cnn4c3)cc2)CC1 | 27.1% | 47.8% | 11.8% | -63.1% (active) | 10.3% | -55.3% (active) | 33.1% | -28.1% (active)
CCCCN1C(=O)/C(=c2\sc3n(c2=O)NC2C(N=3)N(CC)C(=O)N2CC)c2ccccc21 (configuration not stated) | 18.7% | 73.4% | -41.6% (active) | 36.2% | 25% | 13.1% | 64.1% | 20.3%
COc1ccc(-c2oc(=O)ccc2-c2cc(OC)c(OC)c(OC)c2)cc1O | 44.7% | 24.7% | -64.9% (active) | 14.8% | 10.6% | -30.2% (active) | 211% | 22.6%
CCCCCCC(=O)Nc1ncc(Cc2ccc(C)cc2)s1 | 35.4% | 59.1% | -25.9% (active) | 22.4% | 24.7% | 33.3% | 70.3% | 30.7%
CNC(=O)c1c(NC(=O)c2ccc(C(C)(C)C)cc2)sc2c(CN(C)C)c(O)ccc12 | -3.98% (active) | 71.9% | -85% (active) | -85.8% (active) | -43.2% (active) | -88.4% (active) | -83.6% (active) | -79.6% (active)
C=C1C(=O)O[C@H]2[C@H]1CC/C(COC(=O)NCCCCCCCCNC(=O)OC/C1=C/CC[C@@]3(C)O[C@H]3[C@H]3OC(=O)C(=C)[C@@H]3CC1)=C\CC[C@@]1(C)O[C@@H]21 | -45.7% (active) | -88.2% (active) | -89.9% (active) | -74.7% (active) | -55.2% (active) | -79.2% (active) | -65.5% (active) | -43.9% (active)
C#CCOc1ccc2ncnc(Nc3cccc(NC(=O)CCl)c3)c2c1 | 85.2% | 68.6% | 81.7% | 33.5% | 41.9% | 22.9% | 99.4% | 71%
N#Cc1c(-c2cccc([N+](=O)[O-])c2)cc(-c2ccc(Nc3nc(Nc4ccc(F)cc4)nc(Nc4ccc(F)cc4)n3)cc2)nc1N | 115% | 173% | 112% | 108% | 291% | 108% | 113% | 114%
CCCCCCCCCCCCCCCCCCOc1ccccc1CC(=O)NCC[N+]1(C)CCOCC1 | 62.3% | 39.8% | 76% | 79.2% | 69% | 61.8% | 31.1% | 5.07% (active)
COc1cc(/C=C\c2cc(/C=C\c3ccc(O)c(OC)c3)n(C(=O)CNc3ccc(Cl)cc3)n2)ccc1O | 31% | 24.3% | -7.11% (active) | 24.9% | 13.8% | 7.69% (active) | 48.6% | 20.2%
CCOC(=O)c1c(NC(=O)c2ccc(C(C)(C)C)cc2)sc2cc(O)ccc12 | 82.7% | 94.7% | 97.4% | 91.7% | 88.4% | 92.7% | 104% | 86%
Cc1ccc(-c2csc(NC(=O)N3CCN(c4cc5c(cc4F)c(=O)c(C(=O)O)cn5C4CC4)CC3)n2)cc1 | 11.5% | 3.9% (active) | 17.6% | 27.2% | 6.05% (active) | 11.4% | 32.9% | 11.4%
CN(C)c1ccc(/C=C/C(=O)c2ccc(Nc3nc(Nc4ccc(F)cc4)nc(Nc4ccc(Cl)cc4)n3)cc2)cc1 | 50.4% | 75.7% | 56.2% | 92.3% | 56.7% | 58.7% | 111% | 73.8%
